Source: PubChem BioAssay
NOMO-1 viab – NOMO-1 AML cell viability reduction, primary screen, STK33 inhibitor project, CellTiter-Glo luminescence | NOMO-1 AML viability, 72 h | inhibition, % (no concentration beside the values) | actives 7.5% (n = 37,000) | AID 2330, 2010; in the data active = inhibition above about 80%; inconclusive = no clear call, values can overlap the other calls
PD-1 reverse act – activators reversing PD-1 mediated T-cell inhibition, primary screen, luminescence, primary human CD4 T cells, PD-L1 beads; activation, % (no concentration beside the values); CellTiter-Glo 96 h; 29,000 tested, under 10 active; call rule not given here;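 note: 0% = median vehicle wells and 100% = positive control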
Hedgehog inh – Hedgehog pathway signaling inhibitors, primary screen, luminescence, Shh-LIGHT2 cells, Gli-luciferase. Shh-LIGHT2 Gli-luciferase reporter, 30 h. inhibition, % (no concentration beside the values). actives 2.1% (n = 22,000). AID 2313, 2010;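 active = mean inhibition across valid replicates above about 65%, limit read from the data; inconclusive = mean under the limit, yet half or more replicates past it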;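 note: pathway switched on by Shh-conditioned medium diluted 1 in 25 in low serum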
* = called active by the depositor. Hits are enriched below; roughly 7.7% of the tested compounds scored in any of these assays.

For Cc1cccc(Cn2nc(C(C)(C)C)cc2C(=O)Nc2cccnc2)c1 the results were NOMO-1 viab inconclusive, PD-1 reverse act 1 and Hedgehog inh -16.
O=C(CCc1ccc(O)cc1)CC(CCc1ccc(O)cc1)O[C@@H]1OC[C@@H](O)[C@H](O)[C@H]1O (some centres not stated) was read as NOMO-1 viab 113*, PD-1 reverse act -2 and Hedgehog inh 11.
`O=C(CSc1ccccn1)Nc1ccccn1` gave NOMO-1 viab -3, PD-1 reverse act 0 and Hedgehog inh -40.
Screening O=C(O)CC(C(=O)Nc1ccc(Cl)cc1)N1CCCCC1 (configuration not stated) returned NOMO-1 viab -8 and PD-1 reverse act 3.
`COc1ccc(-c2cn(S(=O)(=O)c3ccccc3OC)nc2N)cc1OC` gave NOMO-1 viab 19 and PD-1 reverse act -3.
Screening COc1ccc(NC(=O)N(C)C[C@H]2Oc3ccc(NS(=O)(=O)c4ccc(Cl)cc4)cc3CC(=O)N([C@@H](C)CO)C[C@H]2C)cc1 returned NOMO-1 viab 8, PD-1 reverse act 3 and Hedgehog inh 67*.
`C[C@H](CO)N1C[C@H](C)[C@H](CN(C)Cc2ccc(Oc3ccccc3)cc2)Oc2ccc(NC(=O)c3ccncc3)cc2C1=O` gave NOMO-1 viab 20, PD-1 reverse act -1 and Hedgehog inh -4.
Screening Cc1nc(SCC(=O)c2cc3ccccc3oc2=O)c(C(N)=O)c(C)c1C returned NOMO-1 viab 26 and PD-1 reverse act -3.
`COc1ccccc1CCNC(=O)c1cc(-c2ccccn2)nc2c(C)c(Cl)ccc12` gave NOMO-1 viab 101*.
For O=C(CSc1nc(SCC(=O)c2ccccc2)c2ccccc2n1)c1ccccc1 the results were NOMO-1 viab 41, PD-1 reverse act 1 and Hedgehog inh 76*.
Screening CC(NS(=O)(=O)c1ccc(Br)cc1)C(=O)Nc1ccccc1 (configuration not stated) returned NOMO-1 viab -5 and PD-1 reverse act 1.
Screening COc1ccc(S(=O)(=O)Nc2ccc3c(c2)C(=O)N([C@H](C)CO)C[C@H](C)[C@@H](CN(C)Cc2ccc(C(=O)O)cc2)OCCCC[C@@H](C)O3)cc1 returned NOMO-1 viab -7.
Screening O=C(Nc1ccccc1)c1cc([N+](=O)[O-])ccc1NCc1cccnc1 returned NOMO-1 viab 34 and PD-1 reverse act -2.
CC1CCCC2=CC(OC2=O)C(C)(C)CCC1=O (configuration not stated) was read as Hedgehog inh 12.
`COC(=O)c1c(C)oc2ccc(N(C(=O)c3ccncc3)S(=O)(=O)c3ccc(OC)cc3)cc12` gave NOMO-1 viab 111* and PD-1 reverse act -4.
C[C@@H]1CN([C@@H](C)CO)C(=O)Cc2cc(NC(=O)Nc3ccccc3)ccc2O[C@@H]1CN(C)Cc1ccc(Oc2ccccc2)cc1 was read as NOMO-1 viab 78, PD-1 reverse act -7 and Hedgehog inh 52.
Screening COc1cc2nc(N3CCN(C(=O)c4ccco4)CC3)nc(N)c2cc1OC returned NOMO-1 viab 95*, PD-1 reverse act 2 and Hedgehog inh 1.
`N#CC(C#N)=C(Nc1ccc(Br)cc1)SCc1ccc(F)cc1` gave NOMO-1 viab 112*, PD-1 reverse act -10 and Hedgehog inh 109*.
Screening O=C(NCC[C@@H](CNC(=O)c1cccc(O)c1O)NC(=O)c1cccc(O)c1O)c1cccc(O)c1O returned NOMO-1 viab 120*, PD-1 reverse act -5 and Hedgehog inh 24.
For Cc1ccc(C(=O)Cn2c(C)csc2=Nc2ccccc2)cc1 the results were NOMO-1 viab 18 and PD-1 reverse act -1.
For N#Cc1cccc(NC(=O)CCCN2C(=O)c3ccccc3C2=O)c1 the results were NOMO-1 viab 12 and PD-1 reverse act 2.
Cc1noc(C)c1NC(=O)Nc1ccc2c(c1)CC(=O)N([C@@H](C)CO)C[C@H](C)[C@H](CN(C)Cc1ccc(C(=O)Nc3ccccc3N)cc1)O2 was read as NOMO-1 viab 88* and PD-1 reverse act 0.
Cc1nc(SCC(=O)Nc2ccccc2[N+](=O)[O-])c2c(C)c(C)sc2n1 was read as NOMO-1 viab 10.
`C[C@@H]1CN([C@@H](C)CO)C(=O)Cc2cc(NC(=O)Nc3ccc(C(F)(F)F)cc3)ccc2O[C@@H]1CN(C)S(=O)(=O)c1ccc(Cl)cc1` gave NOMO-1 viab 104*, PD-1 reverse act -7 and Hedgehog inh 26.
Screening Cc1c(/C=C/c2ccc(Cl)cc2Cl)c(=O)n(-c2ccccc2)n1C returned NOMO-1 viab 38, PD-1 reverse act 1 and Hedgehog inh -19.
For Cc1ccc(S(=O)(=O)Nc2ccc3c(c2)C(=O)N([C@H](C)CO)C[C@H](C)[C@H](CN(C)CC2CC2)OCCCC[C@@H](C)O3)cc1 the results were NOMO-1 viab 16, PD-1 reverse act 3 and Hedgehog inh -18.
For COc1ccc(S(=O)(=O)Nc2ccc3c(c2)C(=O)N([C@@H](C)CO)C[C@@H](C)[C@@H](CN(C)Cc2ccc(Cl)c(Cl)c2)O3)cc1 the results were NOMO-1 viab 114*, PD-1 reverse act -3 and Hedgehog inh inconclusive.
For Cc1ccc(S(=O)(=O)NCC(=O)Nc2ccc(Cl)c(C(F)(F)F)c2)cc1 the results were NOMO-1 viab 60 and PD-1 reverse act -4.
Screening O=C(CC1NCCNC1=O)Nc1ccc(F)cc1 (configuration not stated) returned NOMO-1 viab 1 and PD-1 reverse act 1.
For CC1=CC(=O)C2=C(C)CC[C@@H]3[C@H](OC(=O)[C@H]3C)[C@@H]12 the results were NOMO-1 viab 12 and Hedgehog inh -50.
For CC(=O)c1ccc(NC(=O)CSc2nnc3c4ccccc4n(C)c3n2)cc1 the results were NOMO-1 viab 16 and PD-1 reverse act -5.
Screening Cn1c(SCC(=O)Nc2ccc(Cl)cc2)nnc1-c1ccc(Cl)c(Cl)c1 returned NOMO-1 viab 48 and PD-1 reverse act -4.
`C[C@@H]1CN([C@H](C)CO)C(=O)c2cc(NC(=O)Nc3ccc(F)cc3)ccc2O[C@H]1CN(C)CC1CCCCC1` gave NOMO-1 viab 52, PD-1 reverse act 1 and Hedgehog inh 17.
C[C@@H]1CN([C@@H](C)CO)C(=O)c2cccc(NC(=O)Nc3ccc(F)cc3)c2O[C@@H]1CN(C)Cc1ccc(Cl)c(Cl)c1 was read as NOMO-1 viab 93*, PD-1 reverse act -5 and Hedgehog inh 40.
Screening O=[N+]([O-])c1nn(-c2ccccc2)n(O)c1=NCc1ccco1 returned NOMO-1 viab 34 and PD-1 reverse act -2.
`CCc1ccc(OCCCn2cc(/C=C3/C(=N)N4C=CSC4=NC3=O)c3ccccc32)cc1` gave NOMO-1 viab 54, PD-1 reverse act 0 and Hedgehog inh 24.
Cc1csc2sc(-c3ccnc(SCC(=O)c4ccccc4)n3)c(C)c12 was read as NOMO-1 viab 1, PD-1 reverse act 0 and Hedgehog inh 70*.
Screening COC(=O)c1ccc(Cl)c(NC(=O)CN(c2cccc(Cl)c2)S(C)(=O)=O)c1 returned NOMO-1 viab 129* and PD-1 reverse act 2.
Screening C[C@@H]1CN([C@H](C)CO)C(=O)Cc2cc(NC(=O)C3CCCCC3)ccc2O[C@H]1CN(C)Cc1ccc(Oc2ccccc2)cc1 returned NOMO-1 viab 81* and Hedgehog inh 35.
For CCOC(=O)c1ccc(SC)cc1OC the results were NOMO-1 viab 3, PD-1 reverse act -1 and Hedgehog inh -26.
